SMILES strings stand for the structures. Among all 69,000 compounds or so, about 8,600 (12%) showed an effect of 50% or more. The list comes from a sample in which strong results are over-represented; it also holds similar structures and randomly drawn compounds.

For 105 compounds, INHIBITION results are on record in ChEMBL document CHEMBL4513216, “Probing the Open Global Health Chemical Diversity Library for Multistage-Active Starting Points for Next-Generation Antimalarials” (ACS Infect Dis, 2020).

In this test the test system is Plasmodium berghei. Description: Screen against P. berghei liver stage (PbLuc), transformed with Luciferase, at 10uM. It is filed as functional, HepG2. The following applies: tested at 10 uM.
As to `COc1cccc2c1OCC(Cc1ccc(N)nc1C)C2` (stereo not given), the INHIBITION is reported as 6.83%. The figure for `O=C(Nc1nnc(N2CCCCC2)[nH]1)c1cccs1` is -20.6%; for `CC(C)c1ccc(O)c(C(=O)NCc2cc[nH]n2)c1` it is 12.8%. With `Cc1noc(C)c1C(=O)N1C[C@@H]2CC[C@H]1CN(c1cnccn1)C2`, the INHIBITION worked out at -39.2%. The figure for `Cc1ccc(N2CCCN(C(=O)C3CCCO3)CC2)nn1` (stereo not given) is -72.5%. The figure for `CC(=O)N(C)CC(=O)Nc1cnc(-n2ccnc2C)nc1` is 95.9%; for `O=C(Cc1ccsc1)N1CCCC2(COCCN(CC3CC3)C2)C1` (stereo not given) it is -14.3%; for `Cn1cc(CC2CCN(C(=O)NCc3csc(C4CC4)n3)C2)cn1` (stereo not given) it is 11.8%. For `CN(Cc1ccco1)C(=O)c1ccc(=O)n(C)c1` the value was 55.4%.

`COc1ccc(C(=O)N2CCN(C(=O)CCCc3cn[nH]c3)CC2)cc1`: the INHIBITION stood at 26.4%. The figure for `Cc1nc(C)n(CCC(=O)N2CCc3ncc(Cl)cc3C2)n1` is 24.4%; for `CCCc1nc(N2CCC(C)CC2)c2c(n1)c(C)nn2CC` it is 12.3%. On to `Cc1nc(CN2CCN(C(=O)c3sccc3C3CC3)CC2)oc1C`, for which the INHIBITION is 1.75%.

With `CC(C)c1noc(C(C)S(=O)(=O)CC(=O)N2CCCC2)n1` (stereo not given), the INHIBITION is given as 37.9%. The figure for `O=c1cc(CNCc2ccc3c(c2)OCO3)nc2ccc(Br)cn12` is 28%; for `Cn1ncc2c1CCCC2NCc1ccc(Br)s1` (stereo not given) it is 35.3%; for `NC(=O)CCC1CCCN(Cc2cnc(N3CCCCC3)nc2)C1` (stereo not given) it is 67.8%. Consider `O=C(NC[C@]1(O)CN(Cc2ccc(F)cc2)C[C@H]1O)c1ccccn1`, for which the INHIBITION amounted to 18.9%.

On to `CNC(=O)c1ccc(N(C)C2CCC2)nn1`, for which the INHIBITION is reported as -107%. For `CCn1cnnc1CCNC(=O)c1ccc(Br)cc1F` the value was 25.5%; for `CCOc1ccc(C(=O)N2C[C@@H]3CC[C@H]2CN(C(=O)C2CCC2)C3)cc1`, 30.3%; for `CC(C)N1CCCC(CNC(=O)CN(C)S(=O)(=O)c2ccccc2)C1` (stereo not given), -3.21%.

As to `CC(C)CN(CC(O)c1ccccc1)C(=O)NC(C)C` (stereo not given), the INHIBITION came out at 40.9%. The figure for `NC(=O)C1CCCN1Cc1nccn1CC(F)(F)F` (stereo not given) is 30.9%; for `Cc1nc(CN2CCCC(Cn3cc(CCO)nn3)C2)c[nH]1` (stereo not given) it is 18.5%; for `Cc1ccc2c(c1)OC(C)CN2C(=O)Cc1ccc(C)nc1` (stereo not given) it is 59.1%.

For the compound `Cc1nc(CN2CCC3(CCCN(Cc4ccoc4)C3)C2=O)cs1` (stereo not given), the INHIBITION is given as -5.31%. As to `OCC1N(Cc2ccco2)C2CCC1(O)CC2` (stereo not given), the INHIBITION came out at 32.8%. For `Cc1noc(C)c1CN(C)Cc1csc(-c2ccc(F)cc2)n1` the value was 77.4%; for `CN(Cc1cnn(C)c1)C(CO)c1cccc(Br)c1` (stereo not given), 49%. The figure for `CC(C)CN1CCN(C(=O)c2[nH]nnc2Nc2ccccc2F)CC1` is 64%. Regarding `COCc1noc(CN2CCC3(CC2)[C@H](O)C[C@@H]3OC)n1`, the INHIBITION was 15.8%.

With `CCCNc1ncc(CN2CCC3(CCNC(=O)CC3)CC2)cn1`, the INHIBITION is -41.8%. The figure for `Cc1nc(-c2ccoc2)n(CC(=O)N(C)CC(C)C)c1C` is 50%. Take `COCCc1noc(CN2CCCCC2Cn2cncn2)n1` (stereo not given): the INHIBITION was 10.675%.

In the case of `O=C(c1cncs1)N1CCC(Cc2cnc3[nH]ccc3c2)CC1`, the INHIBITION was 64.1%. On to `O=C(NCc1ccc(F)cc1)NCC(O)(c1cccs1)C1CC1` (stereo not given), for which the INHIBITION was -11.8%. In the case of `CCCS(=O)(=O)N1CCC2(CC1)CN(c1ccccn1)CCO2`, the INHIBITION was found to be 0%. The figure for `Cc1ncsc1CN1C[C@H](NC(=O)C2CCOCC2)[C@@H](C(C)C)C1` is 75.4%. The figure for `COCCCN(Cc1cnc(C2CCCCC2)nc1)C1CCN(C)CC1` is 49.4%; for `Cc1ncsc1CN1C[C@@H]2COC[C@]2(C(=O)NCc2cccnc2)C1` it is 42.1%; for `Cc1nccc(-c2cccc(-c3ccn(CC4CCNC4)n3)c2)n1` (stereo not given) it is 47.2%. Take `Cn1ccnc1CN1CCCN(C(=O)COC2CCCC2)CC1`: the INHIBITION amounted to -11.4%. The figure for `CCn1cnnc1C1CCN(C(=O)c2ccc3ccccc3n2)CC1` is 26.4%. On to `CCCn1nnnc1CN(CC)CC1COc2ccccc2O1` (stereo not given), for which the INHIBITION worked out at 45.9%.

`N#Cc1c2n(c3c(=O)[nH]cnc13)CCCCC2`: the INHIBITION worked out at 23.5%. For `CNC(=O)c1ccc(C2CN(C(=O)c3scnc3C)CCO2)nc1` (stereo not given), the INHIBITION is recorded as -5.71%. The figure for `CC(C)N(C)Cc1nnc2n1CCCN(S(=O)(=O)C1CC1)C2` is 36.4%; for `CCS(=O)(=O)N1C[C@@H]2CN(Cc3cccs3)CCO[C@@H]2C1` it is 90.7%. Turning to `NC(=O)NC(=O)CCN(Cc1ccccc1)CC1CCOCC1`, the INHIBITION was 6.23%. Regarding `CC(=O)NCCN1CCC(c2cccs2)CC1`, the INHIBITION came out at -19.4%. For `COc1cccc(N2CC3(CCN(c4cc(OC)ncn4)C3)CC2=O)c1` (stereo not given) the value was 34.6%; for `O=C(CC1CCCCC1)NC1CCCCNC1=O` (stereo not given), -65.3%; for `CCN(CC1CCOC1)C(=O)c1ccc(N2CCOCC2)c(F)c1` (stereo not given), 66.2%. `CCn1ncnc1C(C)NC(=O)C1CCN(C(C)C)CC1` (stereo not given): the INHIBITION is listed as -1.64%. Take `CN1CCCC(CCCc2cccnc2)(C(N)=O)C1` (stereo not given): the INHIBITION stood at 50.1%. For `Cc1nccn1CCC1CCCCN1Cc1ccc(O)cc1Cl` (stereo not given), the INHIBITION was 1.37%.

`CC(C)=CCC/C(C)=C/CN1CCN(C)C2(CCNC(=O)CC2)C1` (stereo not given): the INHIBITION is 67.5%. For `CC(C)S(=O)(=O)N1CCC(c2[nH]ncc2S(C)(=O)=O)C1` (stereo not given) the value was 37.6%; for `Cc1nn(CCO)cc1CN1CCC(C(C)N2CCCC2)CC1` (stereo not given), 32.5%. The figure for `Cn1ccnc1CNCCNc1ncc(Cl)cc1Cl` is 1.51%; for `CNc1cc(C(=O)N2CCCCC2CCn2ccnc2C)ccn1` (stereo not given) it is 64.5%; for `O=S(=O)(C1CC1)N1C[C@@H]2CN(Cc3cccs3)CCO[C@@H]2C1` it is 34.3%. For `Cc1cccc(CN2C[C@@H]3CN(C(=O)C4CC=CC4)C[C@@H]3C2=O)n1`, the INHIBITION is 14.9%. In the case of `CCOCCNCc1cc(O)c2cc(C)ccc2n1`, the INHIBITION was found to be 53.3%. `CN(C)C(=O)c1cn2cc(-c3cccc(Cl)c3)n(CC3CC3)c(=O)c2n1`: the INHIBITION is listed as 17.8%.

With `CC1CC(=O)c2cnc3nc(N4CCOCC4)[nH]c(=O)c3c2C1` (stereo not given), the INHIBITION is on record as 22%. Regarding `NC(=O)C1CCN(C(=O)c2cccn2Cc2cccs2)CC1`, the INHIBITION is -12.1%.

On to `Cc1cc(C)n(CC2CN(Cc3nc(-c4ccco4)no3)CCO2)n1` (stereo not given), for which the INHIBITION is listed as 36.4%.

`Cc1noc(CN2CCN(c3cncc(Cl)n3)CC2)n1`: the INHIBITION was determined as 5.05%. The figure for `CC(=O)c1nn(-c2ccccc2)c(C)c1C(C)=O` is 10.6%. For `Cc1cs/c(=N/C(=O)c2csc(NCC(C)C)n2)[nH]1` the value was 90.8%.

Turning to `COCc1cnc2n1CCN(Cc1cccnc1)C2C` (stereo not given), the INHIBITION stood at -0.182%. For `CCOC1COC2(CCN(Cc3ccc(F)cc3)CC2)C1` (stereo not given), the INHIBITION worked out at -24.5%. For `COCCCN(Cc1ccccn1)Cc1ccnn1C1CCCCO1` (stereo not given) the value was 34.1%; for `Cc1nc(S(=O)(=O)N2CCSCC2)cn1C`, -50.7%; for `CC(=O)Nc1nc(C(=O)NC(C)c2ccc(F)cc2)cs1` (stereo not given), -45.2%. As to `OCC1CCCN1c1cc(NCCc2nccs2)ncn1` (stereo not given), the INHIBITION amounted to -0.71%. The figure for `Cc1nccc(CNC(=O)Nc2cc(C(F)(F)F)c[nH]c2=O)n1` is 8.38%. In the case of `Cc1cnc(CCNC(Cc2ccncc2)C(F)(F)F)s1` (stereo not given), the INHIBITION worked out at 11.7%. With `CCC(C)N(Cc1cccnc1)Cc1cc2c(cc1Cl)OCO2` (stereo not given), the INHIBITION is given as 58.5%.

On to `Cc1ccc(C2CCCN(S(=O)(=O)N3CCOCC3)C2)nc1` (stereo not given), for which the INHIBITION was 19.85%. The figure for `O=C(CCc1cccc(Cl)c1)NS(=O)(=O)Cc1ccon1` is 35.1%; for `CCn1ncc2[nH]c(-c3cc(OC)c(OC)cc3OC)nc21` it is 26.5%; for `COc1cc(Br)c(CNC(C)c2nnc3n2CCC3)cc1OC` (stereo not given) it is 47.1%.

For `O=C1CCCC2=Nc3nonc3NC(c3ccccc3Cl)C12` (stereo not given), the INHIBITION is given as 12.3%. The figure for `Cc1nc(CN(C)S(=O)(=O)c2ccccc2Br)no1` is 58.1%; for `CCc1cc(C(=O)N2CCCC(c3cc(=O)nc4n3CCC4)C2)no1` (stereo not given) it is -35.5%.

With `CN1CCN(C(=O)c2cc(-c3cnc(N4CCCC4)nc3)cn2C)CC1`, the INHIBITION was determined as -2.17%. The figure for `Cc1ccc(NC(=O)c2nc3c(s2)CCCN3C(C)C)cn1` is 63.5%; for `CCN(CC1CCOC1)C(=O)c1cnc2onc(C)c2c1` (stereo not given) it is 34.15%.

For `OCCc1ccccc1-n1ccnc1-c1cn(C2CCNCC2)nn1`, the INHIBITION is listed as 51.2%. As to `CCc1nc(CN2CCN(C(=O)c3cncnc3CC)CC2)cs1`, the INHIBITION is listed as -86.365%. Turning to `CCCC1COCCN1Cc1ccc(S(=O)(=O)NC)cc1` (stereo not given), the INHIBITION came to -6.39%.

`CC(=O)N1CCCCC1c1nc(C)cc(-c2ccccc2C(=O)O)n1` (stereo not given): the INHIBITION was 15.9%. As for `CCOC(=O)C1(Cc2cccc(Cl)c2)CCCN(Cc2ncc[nH]2)C1` (stereo not given), the INHIBITION is on record as 46.7%.

Consider `CC(=O)NCCNC(=O)c1sc(-c2ccc(Cl)cc2)nc1C`, for which the INHIBITION was -14.75%. For `Cc1noc(C2CCC3(CCN(C(=O)c4ccn(C)n4)CC3)O2)n1` (stereo not given) the value was -0.371%; for `CCOCC1CN(Cc2cccc(C#N)c2)Cc2nccn2C1` (stereo not given), 41.8%. For `CSc1ncn(-c2nc(N(C)C)nc(N(C)C)n2)n1` the value was 21.2%; for `Cc1ccc2c(n1)N(CC1CC1)CCN(S(=O)(=O)C1CC1)C2`, -63.5%. Take `Cc1ccc(CN2CC(C(=O)N3CCCC3)C3(CCOCC3)C2)s1` (stereo not given): the INHIBITION is recorded as -11.1%. The figure for `Cn1cc(C(=O)N2C[C@H]3CC(Oc4ccccc4)C[C@H]3C2)cn1` (stereo not given in full) is 3.92%; for `Cc1nc(Nc2ccc(Cl)cn2)sc1C(=O)NC(C)C` it is -86.5%; for `C[C@H]1CN(c2ccccn2)C[C@@]12CCN(c1cccnc1)C2=O` it is 8.66%.
